According to paper PMC13494018:

B1: design_604_3e0b3014-b333-46f1-8adc-d7f0bf8048fa_498_dldesign_0_cycle1_af2pred (protein)
chain: MLEFLEKVEEKADKKIEEALAKEDPVKALEEEKKKMEAELKAKSEAAKGDPGLHKLYLTAARLAKNQFDVEIKKAKEELE
B2: design_604_3e0b3014-b333-46f1-8adc-d7f0bf8048fa_148_dldesign_0_cycle1_af2pred (protein)
chain: MKEASEEMAKAYEALAELRLLAKKIPEFKEDAEKAEKKLKEAVKADPETALKLAKETKEEVEKAIEKAKKKL
B3: design_604_3e0b3014-b333-46f1-8adc-d7f0bf8048fa_672_dldesign_0_cycle1_af2pred (protein)
chain: ALEKATEAAKKAGEAVAKALGEEGKPVAEEAIEKIADPSTWKDGFSLFLRYAYYAGEEVYKKVDELLDEVLELLS
B4: design_603_0b98da89-d791-4423-9b2d-fd1b7292da18_2465_dldesign_0_cycle1_af2pred (protein)
chain: ASEKAKAFSEAQRLLVRAGKLAAADPKTAPVAELVQKAIFALGDNLEEGLKLAEEAAELAKKIGDEETAKLVKEAAEKIKEVI
B5: design_604_3e0b3014-b333-46f1-8adc-d7f0bf8048fa_503_dldesign_0_cycle1_af2pred (protein)
chain: SAALVDARVAAADALYDAAIAAGYESLAGKIATAFIRGAATGVEAALERASAVAPEELKPVVAAEAAKVAAVA
B6: design_604_3e0b3014-b333-46f1-8adc-d7f0bf8048fa_423_dldesign_0_cycle1_af2pred (protein)
chain: AKEKALKEALKEFDKAQEYGFDYVAEAKKNPEVYEEAYEERKKAIKEAKELYKEATTEEKAKELLELAKKEAEKFKEKAKEL
B7: design_604_3e0b3014-b333-46f1-8adc-d7f0bf8048fa_171_dldesign_0_cycle1_af2pred (protein)
chain: QEALKKELEKAAAKVKELAEYIEKNAEKLTAEEAEKIAEELRKLAKKLREIGEKLDAETRKEAQKAVDLAYEAAALAKSIAARKK
B8: design_604_3e0b3014-b333-46f1-8adc-d7f0bf8048fa_694_dldesign_0_cycle1_af2pred (protein)
chain: SVEEKLKEAEKVFKEVEERAKKVEAKDPEEGKKLREELAKARELAESDPSKAPEAAQQARIALTEAEWEVRKKEK
B9: design_604_3e0b3014-b333-46f1-8adc-d7f0bf8048fa_145_dldesign_0_cycle1_af2pred (protein)
chain: IKQLEQLLEMAEEEAKKDPVTGIALARATINRADRLAASGTPEEAKKANEIKEKAEKVKKEAEAKLAAAEAAAKA
B10: design_604_3e0b3014-b333-46f1-8adc-d7f0bf8048fa_75_dldesign_0_cycle1_af2pred (protein)
chain: SAEAEEAEKKALLEFSEAAAELRGLATLGKNKGNAKELAEKGFKAIEEGKKALEAATKTEEKKEIATRYAKELKELKEKLEKALS
B11: design_603_0b98da89-d791-4423-9b2d-fd1b7292da18_2382_dldesign_0_cycle1_af2pred (protein)
chain: ALAAAKEKAKAIEEKLSQAIFDGADKGPEVVFKAAEEAEKEVEEMKKADPKAKEEVKRAKEAVKKAKAVGKSMKEAEENAKKGA
B12: design_603_0b98da89-d791-4423-9b2d-fd1b7292da18_2271_dldesign_0_cycle1_af2pred (protein)
chain: MTPEEKKAAEAEKIAAAADAAIKAAEKAIASGTKAEIATEAARLESVAMAAKALGTAPDIAERAEAAAEKAWQAAVEKLE
B13: design_604_3e0b3014-b333-46f1-8adc-d7f0bf8048fa_12_dldesign_0_cycle1_af2pred (protein)
chain: MNLEEAKNLLEAAKELVEEAKELLKEGKYKQALAFAKTAYEIAEKVAKEVPELAKEAEKIKKEAKEVIEEAKKAL
B14: design_604_3e0b3014-b333-46f1-8adc-d7f0bf8048fa_253_dldesign_0_cycle1_af2pred (protein)
chain: SETTEKLKKELEAAKKEGKEALAKAEAAGDAEAAKKAGSDAAGKLYEIAAEADSAGDKETAKEARKAAKEIREAAKKAIAAAKAKAAA
B15: design_603_0b98da89-d791-4423-9b2d-fd1b7292da18_2381_dldesign_0_cycle1_af2pred (protein)
chain: AAAAAEEAATAAAAALGKAVAAQVLAAADDPEKRGALVAEAQAIADKLSPAQRAAMAAAMHEAHEKIAEKKSEKAR
B16: design_604_3e0b3014-b333-46f1-8adc-d7f0bf8048fa_739_dldesign_0_cycle1_af2pred (protein)
chain: KEEILKEAKKLKEEAVKKAKEGNAEEGRKARKEFLEEMKKMAEKGDKKEISKITHEALEKIAEAIQEAKEKARKEEEEKK
B17: design_604_3e0b3014-b333-46f1-8adc-d7f0bf8048fa_188_dldesign_0_cycle1_af2pred (protein)
chain: GALEEIKKLGKKAKEAAKNGDSSEAIREFAKLAKAAGKALTPEFAKKASEKLYEVVDTLAKDEEEGKKLLEKKVEEIVKEAKKYLE
B18: design_603_0b98da89-d791-4423-9b2d-fd1b7292da18_2319_dldesign_0_cycle1_af2pred (protein)
chain: AETWLDALDDAAKDHPSFAYAFATSIAKRAEEKIKELTEKAKENASNPELKKKLLEKAEEYKKVLEKAKEVAEKALKEYLA
B19: design_604_3e0b3014-b333-46f1-8adc-d7f0bf8048fa_596_dldesign_0_cycle1_af2pred (protein)
chain: DAKKEIQELTDEAIKKIEEYAKKAKDPKNYEKAIKEAVDTVHEAQQKLAEIGKKYGPEAEKYAKEQRKKVIDAGKKYIEEAKKAQA

Target: VTCN1, Q7Z7D3
Sequence (Q7Z7D3 whole entry): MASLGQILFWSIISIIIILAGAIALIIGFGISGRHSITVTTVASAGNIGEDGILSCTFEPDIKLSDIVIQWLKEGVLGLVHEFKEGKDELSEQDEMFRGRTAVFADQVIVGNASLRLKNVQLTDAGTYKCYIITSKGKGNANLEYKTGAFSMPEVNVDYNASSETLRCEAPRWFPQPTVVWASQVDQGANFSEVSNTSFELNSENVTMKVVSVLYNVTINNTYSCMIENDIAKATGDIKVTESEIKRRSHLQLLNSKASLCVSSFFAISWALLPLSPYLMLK

Binding in a display sort, inactive:
B1 not found
B2 not found
B3 not found
B4 not found
B5 not found
B6 not found
B7 not found
B8 not found
B9 not found
B10 not found
B11 not found
B12 not found
B13 not found
B14 not found
B15 not found
B16 not found
B17 not found
B18 not found
B19 not found
